From the supplement of paper PMC13380429

Test system: Vero E6 infected with SARS-CoV-2
Assay: inhibition of SARS-CoV-2 cytopathic effect; higher = more antiviral protection, active = above 15
Settings: 48 h

Row | Structure (SMILES) | inhibition of SARS-CoV-2 cytopathic effect (1 nM) | inhibition of SARS-CoV-2 cytopathic effect (8.33 nM) | inhibition of SARS-CoV-2 cytopathic effect (100 nM) | inhibition of SARS-CoV-2 cytopathic effect (833.33 nM) | inhibition of SARS-CoV-2 cytopathic effect (10000 nM)
1 | Nc1ncnc2c1nc(Br)n2[C@@H]1O[C@@H]2COP(=O)(O)O[C@H]2[C@H]1O [8-bromo-cAMP] | 2.13% (inactive) | 0.61% (inactive) | 1.53% (inactive) | -1.33% (inactive) | -0.37% (inactive)
2 | CN1C(CCl)Nc2cc(Cl)c(S(N)(=O)=O)cc2S1(=O)=O (stereo not given) [methyclothiazide] | -0.11% (inactive) | 0.15% (inactive) | 1.53% (inactive) | 1% (inactive) | 2.28% (inactive)
3 | C[C@@H](Nc1cc(F)cc(F)c1)c1cc(C(=O)N(C)C)cc2c(=O)cc(N3CCOCC3)oc12 | -3.44% (inactive) | -2.8% (inactive) | -5.04% (inactive) | 1.19% (inactive) | -4.12% (inactive)
4 | NC(=O)c1cnc(N[C@@H]2CCCC[C@@H]2N)nc1Nc1cccc(-n2nccn2)c1 | -1.26% (inactive) | -0.3% (inactive) | 2.11% (inactive) | -0.39% (inactive) | 24.4% (active)
5 | O=C1CN(/N=C/c2ccc(-c3ccc([N+](=O)[O-])cc3)o2)C(=O)N1 [dantrolene] | -2.23% (inactive) | 0.6% (inactive) | -1.1% (inactive) | -0.88% (inactive) | 1.97% (inactive)
6 | Nc1nc(=O)[nH]cc1F [flucytosine] | -1.58% (inactive) | -2.1% (inactive) | 0.5% (inactive) | 2.44% (inactive) | 1.48% (inactive)
7 | C=Cc1c(C)c2cc3nc(c(CC(=O)O)c4[n-]c(cc5nc(cc1[n-]2)C(C)=C5CC)c(C)c4C(=O)O)[C@@H](CCC(=O)O)[C@@H]3C.[Cu+2] [chlorophyllin-copper] | -0.37% (inactive) | 2.9% (inactive) | -1.68% (inactive) | -0.25% (inactive) | -2.81% (inactive)
